Experimental data from ChEMBL document CHEMBL3988442, “University of Dundee, Small-Polar-MMV Screening Library” (2021).
Among all 53,000 compounds or so, about 900 (1.7%) showed an effect of 50% or more. The sample holds strong results, similar compounds and a random draw of the others, so the mix is not that of the screen.

System: Mycobacterium tuberculosis
Assay: Cornell - Phenotypic assay to identify agents that inhibit growth of Mycobacterium tuberculosis
Assay type: functional
Parameters: scale not given: direction of the effect not stated beside the values
Conditions: 10 mM as filed; unlikely as a test dose

Which “Percent Effect” value does the source give for `NC(=O)c1ccc(OCC(=O)N2CCCC2c2ccc[nH]2)cc1` (configuration not stated) here?
The value was -7.16%.

`Cc1csc(N2CCCN(C(=O)c3csc(C)n3)CC2)n1` was tested. Which “Percent Effect” value did it give?
Its value is 20.78%.

`COC1CCN(C(=O)CC(C)(C)C)CC(=O)N(C)c2ccccc21` (configuration not stated) was tested. Which “Percent Effect” value did it give?
The value was 2.903%.

With `Cc1cc(=O)n2ncnc2n1CC(O)c1cc(F)ccc1F` (configuration not stated) as the compound, how does the “Percent Effect” value read?
The value was -70.76%.

How did the “Percent Effect” value turn out when `COC(=O)C(NC(=O)C(C)C)c1cc(F)ccc1F` (configuration not stated) was run?
The value was 35.55%.

How did the “Percent Effect” value turn out when `Cn1ccnc1CNC1CCCOc2c1ccc1ccccc21` (configuration not stated) was run?
The value was 21.15%.

With `O=C(NCCc1cc(N2CCOCC2)nc(NC2CC2)n1)C1CC1` as the compound, how does the “Percent Effect” value read?
Its value is 33.35%.

For `CN(C)C(=O)C1CN(c2ccncn2)CCN(C2CCOCC2)C1` (configuration not stated), which “Percent Effect” value is on record?
Its value is -28.59%.

Which “Percent Effect” value does the source give for `CCOc1ccc(NC(=O)NCCCN(C)S(C)(=O)=O)cc1C` here?
The value was 30.17%.

`Cc1noc([C@H]2C[C@H]3OCC[C@H]3N(C3CCC3)C2)n1.O=C(O)C(F)(F)F` was tested. Which “Percent Effect” value did it give?
The value was -34.16%.

With `N#Cc1cccc(OCCN2CCNC(=O)C2c2cccs2)c1` (configuration not stated) as the compound, how does the “Percent Effect” value read?
The value was 15.41%.

With `Fc1cc(Cl)cnc1N1CCCC(c2nccn2Cc2ccccn2)C1` (configuration not stated) as the compound, how does the “Percent Effect” value read?
Its value is 15.7%.

`O=C(c1nnn(-c2ccc(C(F)(F)F)cc2)n1)N1CC(O)C1` was tested. Which “Percent Effect” value did it give?
The value was 30.38%.

How did the “Percent Effect” value turn out when `CCOCCOC(C)C(=O)Nc1nccn1Cc1ccccc1` (configuration not stated) was run?
The value was 4.045%.

For `Cc1cnc(NS(=O)(=O)c2ccccc2)s1`, which “Percent Effect” value is on record?
Its value is 18.01%.

Which “Percent Effect” value does the source give for `CCn1nc(C)c2c1cnn2CC(=O)N1CCN(C)CC1` here?
The value was 13.07%.

Which “Percent Effect” value does the source give for `COCc1noc(CN2C[C@H](NS(C)(=O)=O)[C@@H](C3CC3)C2)n1` here?
The value was 15.5%.

With `O=C1CCNc2cc3c(cc2CN1CC1CC1)OCO3` as the compound, how does the “Percent Effect” value read?
Its value is -9.17%.

`Cc1cnc(N2CCc3onc(COc4cccnc4)c3C2)nc1` was tested. Which “Percent Effect” value did it give?
Its value is -20.46%.

How did the “Percent Effect” value turn out when `CS(=O)(=O)NCCCNC(=O)c1cnc(-c2ccsc2)s1` was run?
The value was -10.19%.

Which “Percent Effect” value does the source give for `CCc1ccccc1OC1CN(C(=O)c2ccnc(OC)c2)C1` here?
Its value is 66.55%.

`COC(=O)[C@H](C)NC(=O)c1cc(-c2cccc(Cl)c2)no1` was tested. Which “Percent Effect” value did it give?
The value was 105.7%.

`COc1ccc(CNCC2CCN(c3ccccc3OC)C2)cc1O` (configuration not stated) was tested. Which “Percent Effect” value did it give?
Its value is 59.98%.

For `CC(C)c1ccc(CN2CCN(C(=O)c3cc(C4CC4)[nH]n3)CC2)cc1`, which “Percent Effect” value is on record?
The value was -22.19%.

Which “Percent Effect” value does the source give for `Cc1nc(CN2CCCC23CCN(c2nc4ccccc4s2)CC3)co1` here?
Its value is 53.88%.

With `O=C(C[S+]([O-])Cc1csc(C2CCCC2)n1)NC1CCCC1` (configuration not stated) as the compound, how does the “Percent Effect” value read?
The value was 8.301%.

For `CN1N=C(C(=O)N2CCCCC2)S(=O)(=O)c2ccccc21`, which “Percent Effect” value is on record?
The value was -10.66%.

With `Cc1cc(-c2cc(N)c(=O)n(CC(=O)NCC3CCCCC3)n2)c(C)o1` as the compound, how does the “Percent Effect” value read?
The value was -31.85%.

Which “Percent Effect” value does the source give for `Cc1cc2nccc(C3CCCN(C(=O)c4ccccc4F)C3)n2n1` (configuration not stated) here?
The value was 8.36%.

For `COc1cc(N2C[C@H]3OCC[C@H]3[C@H](C(=O)N3CCCC3)C2)ncn1`, which “Percent Effect” value is on record?
Its value is -33.02%.

Which “Percent Effect” value does the source give for `CC(C)C(=O)N1CC[C@H]2N(C)CC[C@@]2(C(=O)N2CCOCC2)CC1.O=C(O)C(F)(F)F` here?
The value was -25.99%.

For `CC(C)(Oc1ccc(F)cc1)C(=O)NCc1ccco1`, which “Percent Effect” value is on record?
The value was 22.85%.

Which “Percent Effect” value does the source give for `O[C@@H]1C[C@H]2CN(Cc3ccsc3)[C@@H](Cc3ccccc3)CN2C1` here?
The value was 57.45%.

How did the “Percent Effect” value turn out when `Cc1nn(C)cc1C1CC(=O)Nc2c1cnn2C` (configuration not stated) was run?
Its value is 30.3%.

For `CC(NC(=O)NCc1ccccc1)(C(=O)O)c1ccco1` (configuration not stated), which “Percent Effect” value is on record?
The value was -57.05%.

Which “Percent Effect” value does the source give for `COc1ccc(CN2CCC3(CCCN(C)C3=O)C2)c(Cl)c1OC` (configuration not stated) here?
Its value is 41.14%.

Which “Percent Effect” value does the source give for `Cn1cc(NS(=O)(=O)c2ccc(OC(F)(F)F)cc2)ccc1=O` here?
Its value is -35.35%.

Which “Percent Effect” value does the source give for `CC(C)CCN1C[C@H]2C[C@H](C(=O)Nc3cccnc3)[C@@H](C1)O2.O=C(O)C(F)(F)F.O=C(O)C(F)(F)F` here?
The value was 18.07%.

With `Cc1ccc(NC(=O)c2coc(C)n2)c(C)c1` as the compound, how does the “Percent Effect” value read?
Its value is 2.34%.

With `Cc1nnc(-c2cccc(C#N)c2)n1C1CCN(C(C)C)C1=O` (configuration not stated) as the compound, how does the “Percent Effect” value read?
Its value is 5.61%.

`N#Cc1ccc(N2CCC(OCCc3ccccc3)CC2)nc1` was tested. Which “Percent Effect” value did it give?
The value was 51.1%.

For `CN(C)c1ncccc1CNC(=O)CCNc1ncccn1`, which “Percent Effect” value is on record?
Its value is 29.98%.

Which “Percent Effect” value does the source give for `Cc1cc2ccccc2n1CCC(=O)N1CCC2(CC1)CNC(=O)C2` here?
The value was -9.599%.

`COc1ccc(-c2nc(CNC(C)Cn3cccn3)cs2)cc1` (configuration not stated) was tested. Which “Percent Effect” value did it give?
The value was 49.5%.

How did the “Percent Effect” value turn out when `CCN(Cc1cccs1)S(=O)(=O)N(C)C(C)C` was run?
The value was 30.52%.

For `O=C(O)C(F)(F)F.O=C(O)C(F)(F)F.c1ccc(OC[C@]23COC[C@H]2CN(c2ncccn2)C3)nc1`, which “Percent Effect” value is on record?
The value was 24.67%.

Which “Percent Effect” value does the source give for `O=C(O)[C@@H]1CN(C(=O)CCCc2ccc(F)cc2)C[C@H]1C1CC1` here?
Its value is -11.2%.

For `CCn1ncc(CN(C)C(=O)c2cc(C(F)(F)F)n(C)n2)c1C`, which “Percent Effect” value is on record?
Its value is 9.297%.

With `CCS(=O)(=O)CC(=O)Nc1cc(-c2cccc(F)c2F)n[nH]1` as the compound, how does the “Percent Effect” value read?
Its value is 15.94%.

With `Cc1cc(C)c2c(N3CCN(C(=O)N4CCOCC4)CC3)ncnc2n1` as the compound, how does the “Percent Effect” value read?
Its value is -18.35%.

For `COc1cccc([C@@H]2N[C@H](c3nccs3)Cc3ccsc32)c1OC`, which “Percent Effect” value is on record?
Its value is 50.54%.

For `Cc1cc(-n2cnnn2)n2ncnc2n1`, which “Percent Effect” value is on record?
The value was -30.4%.

For `CSCCC(NC(=O)c1ccco1)C(=O)N(C)Cc1ccsc1` (configuration not stated), which “Percent Effect” value is on record?
The value was -9.579%.

With `Cc1nc2c(c(NCc3cnc4c(c3)CCC4)n1)CNC2` as the compound, how does the “Percent Effect” value read?
The value was 4.431%.

`Cc1nc(CN2CCC3(CC2)NC(=O)CC3c2ccncc2)cs1.O=C(O)C(F)(F)F.O=C(O)C(F)(F)F` (configuration not stated) was tested. Which “Percent Effect” value did it give?
The value was 21.18%.

`COc1cccc(CCC2CCCN(C(=O)c3ccc(OC)o3)C2)c1` (configuration not stated) was tested. Which “Percent Effect” value did it give?
The value was 67.76%.

How did the “Percent Effect” value turn out when `COCC(=O)N1CCCC(c2cc(C(F)F)n3ncnc3n2)C1.Cl` (configuration not stated) was run?
The value was -7.323%.

Which “Percent Effect” value does the source give for `Cc1cc2c(cc1Cl)C=CC1(CCN(CC(=O)NC3CCCC3)CC1)O2` here?
The value was 71.56%.

Which “Percent Effect” value does the source give for `COc1ccc(NC(=O)CCc2c(C)nc3cc(O)nn3c2C)cn1` here?
The value was 65.23%.

`CC(C)Cn1nc(-c2ccc(C(=O)O)cc2)cc1-c1ccc(F)cc1` was tested. Which “Percent Effect” value did it give?
Its value is 92.09%.

For `CCOC(=O)[C@]12CCCN(Cc3cccs3)C[C@H]1CN(CCOC)C2.O=C(O)C(F)(F)F.O=C(O)C(F)(F)F`, which “Percent Effect” value is on record?
Its value is 11.02%.

`O=C(Cc1nc(-c2ccncc2)n[nH]1)N1CCOCC1` was tested. Which “Percent Effect” value did it give?
The value was -3.393%.
